Screens (PubChem)
Shown are actives, neighbours in structure and some others; about 5.7% of the full set was active somewhere.
AHR activator = AHR activators, primary screen, cell-based, luminescence, luciferase reporter, human; Aryl hydrocarbon receptor (Homo sapiens), P35869; AHR-responsive luciferase reporter cells; activation, % at 5 µM; 320,000 compounds, 2.5% hits; in the data active = activation above about 47%
hcDAF12 agonist = H. contortus DAF-12 nuclear receptor activators, primary screen, cell-based, luminescence, HEK293, lit1-tk-luc reporter | HEK293 hcDAF-12 lit1-tk-luc reporter; 0% DMSO, 100% Δ7-dafachronic acid | activation, % at 6.8 µM | 370,000 compounds, 1.4% hits;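 active = activation above the mean of all tested compounds plus 3 SD, cut at about 5.5% in these data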
DAX1 inh-1 = DAX1 (NR0B1) inhibitors on StAR promoter, primary screen, cell-based, luminescence, SF-1 (NR5A1), full-length DAX-1. HEK293T StAR-luciferase reporter, SF-1/DAX-1 repression relief. inhibition, % at 6.8 µM. 370,000 compounds, 1.1% hits;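 active = inhibition above the mean over all tested compounds plus 3 SD, cut at about 3.6% in these data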;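 also: higher inhibition means more luminescence from relief of DAX-1 repression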
ssDAF-12 act = S. stercoralis DAF-12 nuclear receptor activators, primary screen, cell-based, luminescence, HEK293, GRIP1 co-expression, lit1-tk-luc | HEK293 ssDAF-12/GRIP1 lit1-tk-luc reporter; % of 3 µM dafachronic acid response | activation, % at 6.8 µM | AID 652126, 2013 | 370,000 compounds, 1% hits | Nuclear hormone receptor DAF-12 (Strongyloides stercoralis);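 active = activation above the mean over all tested compounds plus 3 SD, cut at about 0.9% in these data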
DAX1 inh-2 = DAX1 (NR0B1) inhibitors, primary screen, cell-based, HEK293, Gal4-DAX1, luciferase luminescence. AID 504766, 2011. inhibition, % at 6.75 µM. 340,000 compounds, 0.99% hits. HEK293 Gal4-DAX1 luciferase reporter;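 active = inhibition above the mean over all tested compounds plus 3 SD, cut at about 4.2% in these data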;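 also: inhibition shows as a rise in luminescence from relieved DAX1 repression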
hgDAF12 agonist = H. glycines DAF-12 receptor agonists, primary screen, cell-based, luminescence, HEK293, GAL4 fusion, UAS-luciferase; HEK293 GAL4-hgDAF12 UAS-luciferase reporter, agonist luminescence; normalized to butyrate control; AID 687014, 2013; activation, % at 6.8 µM; Nuclear hormone receptor DAF-12 (Heterodera glycines), GAL4 fusion; 370,000 compounds, 1.8% hits;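 active = activation above a cutoff set at the mean of all screened compounds plus 3 SD, cut at about 10% in these data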
LXRb hcDAF ctr = LXR agonists, Gal4 luciferase reporter, confirmation, counter-screen for hcDAF-12 agonist project, cell-based, luminescence, HEK293, H. contortus campaign; shares compounds with hcDAF12 agonist; HEK293 Gal4-LXR tk-luc reporter, 24 h; normalized: DMSO 0%, positive control 100%; activation, % at 6.8 µM; 3,400 tested, under 10 active; AID 743027, 2013;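 active = mean percent activation of the reporter above a cutoff set as the average over tested compounds plus their standard deviation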
Target sequence (P55055 whole entry, looked up, the tested form may be a part): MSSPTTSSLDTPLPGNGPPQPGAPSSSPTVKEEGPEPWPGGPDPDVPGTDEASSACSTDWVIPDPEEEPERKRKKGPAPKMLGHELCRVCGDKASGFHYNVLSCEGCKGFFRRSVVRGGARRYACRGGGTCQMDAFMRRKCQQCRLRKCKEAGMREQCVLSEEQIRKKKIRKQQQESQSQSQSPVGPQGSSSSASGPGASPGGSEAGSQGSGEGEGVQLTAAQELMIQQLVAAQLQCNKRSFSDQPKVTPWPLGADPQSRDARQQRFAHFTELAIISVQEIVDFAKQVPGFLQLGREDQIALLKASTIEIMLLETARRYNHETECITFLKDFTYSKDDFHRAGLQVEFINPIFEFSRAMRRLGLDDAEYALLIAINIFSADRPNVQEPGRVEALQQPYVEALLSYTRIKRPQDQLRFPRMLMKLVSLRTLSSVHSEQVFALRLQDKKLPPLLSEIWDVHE
hcDAF12 conf = H. contortus DAF-12 receptor agonists, confirmation, cell-based, luminescence, HEK293, lit1-tk-luc, triplicate. HEK293 hcDAF-12 lit1-tk-luc reporter; % of Δ7-dafachronic acid response. shares compounds with hcDAF12 agonist. 3,400 compounds, 61% hits. activation, % at 6.8 µM;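 active = mean activation across triplicate tests above the threshold derived from the earlier primary screen, cut at about 5.5% in these data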
hgDAF12 conf = H. glycines DAF-12 receptor agonists, confirmation, cell-based, luminescence, HEK293, GAL4-LBD fusion; shares compounds with hgDAF12 agonist; HEK293 GAL4-hgDAF12 luciferase reporter, agonist mode; percent of butyrate response; activation, % at 6.8 µM; 3,300 compounds, 80% hits;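 active = mean activation over triplicate wells above the hit cutoff derived from the earlier primary screen, cut at about 11% in these data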
LXRb DAF12 ctr = LXR agonists, Gal4 luciferase reporter, confirmation, counter-screen for hgDAF-12 agonist project, cell-based, luminescence, HEK293, H. glycines campaign; shares compounds with hgDAF12 agonist; 24 h; activation, % at 6.8 µM; 3,300 tested, under 10 active; AID 743051, 2013;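 active = mean activation of the triplicate above a set limit carried over from the primary screen, none filed active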
Large screens that a line does not name were inactive (follow-up assays come after a bar, where shown).

CC1CCN(c2c(NCC3CCC(C(=O)NCc4ccccc4Cl)CC3)c(=O)c2=O)CC1 (stereo not drawn)	none
COc1ccc(CNC(=O)CN2CCN(c3ccccc3O)CC2)cc1OC	none
COc1ccccc1/C=N\NC(=O)c1cccc(S(=O)(=O)N(C)C)c1	none (no result: AHR activator, DAX1 inh-2)
O=C(Nc1nnc(SCc2ccccc2)s1)C1=COCCO1	none
O=S(=O)(Nc1nc2ccccc2nc1N1CCc2ccccc2C1)c1ccc(Cl)cc1	AHR activator 63.3, hcDAF12 agonist 15.7, DAX1 inh-1 4.3, ssDAF-12 act 2.5, hgDAF12 agonist 19.8 | LXRb hcDAF ctr inactive | hcDAF12 conf 6.3 | hgDAF12 conf 23.7 | LXRb DAF12 ctr inactive
CCC(=O)N1CCN(c2ccc(NC(=O)c3ccc4c(c3)OCCO4)cc2)CC1	none
COc1ccc(-n2cc3ccc([N+](=O)[O-])cc3n2)cc1	hcDAF12 agonist 6.7, hgDAF12 agonist 21.0 | LXRb hcDAF ctr inactive | hcDAF12 conf 7.1 | hgDAF12 conf 18.7 | LXRb DAF12 ctr inactive
O=C(c1ccccc1)n1c(=S)nc2ccccn21	hcDAF12 agonist 15.3, ssDAF-12 act 1.1, hgDAF12 agonist 16.0 | LXRb hcDAF ctr inactive | hcDAF12 conf 14.1 | hgDAF12 conf 16.7 | LXRb DAF12 ctr inactive
CCC1=Nc2ccccc2NC2=C1C(=O)CCC2	hcDAF12 agonist 15.1, ssDAF-12 act 2.6, hgDAF12 agonist 13.7 | LXRb hcDAF ctr inactive | hcDAF12 conf 7.9 | hgDAF12 conf inactive | LXRb DAF12 ctr inactive
O=C(O)c1ccc(N/N=C/c2ccc(F)c(F)c2)cc1	hcDAF12 agonist 11.5, hgDAF12 agonist 17.8 | LXRb hcDAF ctr inactive | hcDAF12 conf 8.2 | hgDAF12 conf 16.3 | LXRb DAF12 ctr inactive
Cc1ccc(S(=O)(=O)NCCC(=O)N2CC(C)OC(C)C2)cc1C (stereo not drawn)	none
CN(C)c1ccc(CNC(=O)C2(C)Cc3c(-c4ccc5c(c4)OCO5)ccnc3O2)cc1 (stereo not drawn)	none (no result: AHR activator, DAX1 inh-2)
CC(=O)Nc1cccc(NC(=O)CSc2nc(=O)n3cccc(C)c3n2)c1	none
CCOc1ccc(NC(=O)N(C2CCCCC2)C(C)c2cccnc2)cc1 (stereo not drawn)	none
Cc1ccc(NC(=O)C(=O)c2c[nH]c3ccccc23)cc1	hcDAF12 agonist 7.2, hgDAF12 agonist 20.4 (no result: AHR activator) | LXRb hcDAF ctr inactive | hcDAF12 conf inactive | hgDAF12 conf 21.6 | LXRb DAF12 ctr inactive
CCCC(C)C(=O)Nc1nc(C)c(-c2csc(Nc3cc(Cl)ccc3C)n2)s1 (stereo not drawn)	none
Cc1ccc(NC(=O)c2ccc(Cl)nc2)cc1	hcDAF12 agonist 8.7, ssDAF-12 act 1.4, hgDAF12 agonist 14.1 | LXRb hcDAF ctr inactive | hcDAF12 conf 8.2 | hgDAF12 conf inactive | LXRb DAF12 ctr inactive
Cn1c(N)c(C(=O)Nc2ccccc2)c(=O)[nH]c1=O	none (no result: DAX1 inh-2)
Cc1ccc2nc(-c3ccc(NC(=O)CCS(=O)(=O)c4ccccc4)cc3)sc2c1	hcDAF12 agonist 8.9, ssDAF-12 act 1.5, hgDAF12 agonist 18.3 | LXRb hcDAF ctr inactive | hcDAF12 conf 7.6 | hgDAF12 conf 13.3 | LXRb DAF12 ctr inactive
Cc1cccc2c1N(CCOc1ccccc1Cl)C(=O)C2=O	none
COc1cccc(N(C(=O)c2nc3nccc(C)n3n2)c2nc3ccccc3s2)c1	hcDAF12 agonist 8.4, DAX1 inh-1 4.0, ssDAF-12 act 1.1, hgDAF12 agonist 19.7 | LXRb hcDAF ctr inactive | hcDAF12 conf inactive | hgDAF12 conf 16.4 | LXRb DAF12 ctr inactive
CN(C)C=Nc1ccc2nc3c(cc2c1)[nH]c1ccccc13	AHR activator 70.9, hcDAF12 agonist 17.8, ssDAF-12 act 1.9, hgDAF12 agonist 17.5 | LXRb hcDAF ctr inactive | hcDAF12 conf 13.3 | hgDAF12 conf 19.0 | LXRb DAF12 ctr inactive
COc1cc(C(=O)N/N=C2\CCS(=O)(=O)c3ccc(F)cc32)cc(OC)c1OC	none
O=C(Nc1cnc2ccccc2c1)c1ccco1	hcDAF12 agonist 7.1, hgDAF12 agonist 14.6 | LXRb hcDAF ctr inactive | hcDAF12 conf inactive | hgDAF12 conf 17.7 | LXRb DAF12 ctr inactive
Cc1cc(C(=O)C(=O)N(C)C)c(C)n1-c1ccc(Cl)c(Cl)c1	none
COc1ccccc1NC(CC(=O)c1ccccc1)C(=O)OCC(=O)c1ccc(C)cc1 (stereo not drawn)	hcDAF12 agonist 8.5, hgDAF12 agonist 14.0 | LXRb hcDAF ctr inactive | hcDAF12 conf 14.8 | hgDAF12 conf 15.9 | LXRb DAF12 ctr inactive
Cc1cc(N2CCOCC2)n2ncc(-c3ccccc3Cl)c2n1	hcDAF12 agonist 6.9, hgDAF12 agonist 17.5 (no result: AHR activator) | LXRb hcDAF ctr inactive | hcDAF12 conf 7.0 | hgDAF12 conf 15.9 | LXRb DAF12 ctr inactive
CS(=O)(=O)/C(C#N)=C\c1cnc(S(=O)(=O)c2ccccc2)s1	none (no result: hcDAF12 agonist, DAX1 inh-1, ssDAF-12 act, DAX1 inh-2, hgDAF12 agonist)
O=C(Nc1ccc2[nH]ccc2c1)c1ccc(F)cc1	hcDAF12 agonist 8.2, ssDAF-12 act 1.5, hgDAF12 agonist 15.9 | LXRb hcDAF ctr inactive | hcDAF12 conf 5.9 | hgDAF12 conf 20.5 | LXRb DAF12 ctr inactive
